Data on five compounds can be found in PubChem BioAssay.

As usually defined, the viability is a read-out of living cells in per cent, often relative to untreated cells.

“And” between values parts separate entries of the source, which are not always exact repeats. Equal entries are not always repeated. The source made the active and inactive calls.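 Rule for the calls, unless noted: active = compounds whose cell count with miR-34 switched on is under 0.7 times the count with it off; inactive = the rest.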

The nature of assay [1]: P. berghei load reduction in hepatocytes – cell-based, HepG2, luciferase luminescence, HepG2 viability, primary screen (AID 624349; in the data active = parasite load remaining mostly below about 12%, no sharp cut-off; inactive = mostly above about 10%;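 note: 100% = mean of DMSO negative control wells on the same plate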). The note with it: P. berghei liver stage in HepG2, luciferase luminescence, concentration not given here; parasite load remaining: stronger effect = lower value; viability: measured here: HepG2 viability without parasites.
A short description of assay [2]: Wnt pathway potentiators raising nuclear beta-catenin – imaging, WNT3A-conditioned medium, mouse C2C12, NPC library, primary screen (AID 1117326; in the data active = nuclear beta-catenin stimulation mostly above about 4.2%, no sharp cut-off; inactive = mostly below about 10%). Particulars: stronger effect = higher value.
The nature of assay [3]: stimulators of insulin release from INS-1E, primary screen, cell-based, 5 mM glucose, NPC library (AID 1117329;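 active = compound raises insulin release from rat beta cells at 5 mM glucose, no numeric limit stated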). The note with it: rat INS-1E insulin secretion, at 10 µM, stronger effect = higher value.
Assay [4] can be described thus: growth inhibition of GSK3B-pretreated HCT116 cells – cell-based, CellTiter-Glo, 0.2 to 20 µM (AID 1117336;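 active = compounds lowering colon cancer cell viability after pretreatment blocking the GSK3B kinase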). The note with it: HCT116 viability after GSK3B inhibitor, at 20 µM, stronger effect = higher value.
Assay [5] can be described thus: inhibition of endothelial tube formation, primary screen, imaging, VEGF stimulated, CD31 staining, tube area, NPC library (AID 1117340;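 active = compound that reduces growth-factor-driven endothelial tube area in a mixed cell culture, no cutoff stated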). The note with it: VEGF-stimulated ADSC/ECFC co-culture, at 10 µM, stronger effect = higher value.
Assay [6] in a line: GLP1 release stimulators, primary, NCI-H716, NPC library (AID 1117341;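 active = compound raises GLP1 secretion from the human gut endocrine cells, with no numeric limit stated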). Particulars: NCI-H716 cells, at 10 µM, stronger effect = higher value.
Assay [7] in a line: HCT116 colon cancer cell growth inhibition, primary screen, CellTiter-Glo luminescence, NPC library (AID 1117342;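 active = compounds that lower survival of HCT116 colon cancer cells in the luminescence readout, no numeric limit stated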). The note with it: at 20 µM (top of the series).
The nature of assay [8]: reduced SW480 viability measured with CellTiter-Glo, NPC library, primary (AID 1117343;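 active = compounds that lower viability of the colon cancer cells in the luminescence readout, with no numeric limit stated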). The note with it: CellTiter-Glo luminescence; at 20 µM (top of the series) unless noted.
Assay [9] is described as follows: NPC library primary testing for decreased DLD-1 cell viability via CellTiter-Glo (AID 1117346;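 active = compounds that lower survival of DLD-1 colon cancer cells in the luminescence readout, no cutoff given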). Particulars: DLD-1 viability, CellTiter-Glo luminescence; at 20 µM (top of the series). In general terms: In ATP-based viability assays light output follows the ATP content of the culture.
Assay [10] can be described thus: viability loss with induced miR-34 in A549 – imaging, A549 dox-inducible miR-34, nuclei and caspase counts, primary screen (AID 1347080). The note with it: A549 miR-34 inducible, Hoechst nuclei count, 48 h.
A short description of assay [11]: blockers of cellular phospholipid synthesis – cell-based, LOPAC library, screen 4, primary screen (AID 1347384; call rule not given here). The note with it: animal cells, phospholipid biosynthesis inhibition screen; at 10 µM.
A short description of assay [12]: MELAS cybrid and Rieske KO viability enhancers – cell-based, MELAS cybrids, Rieske KO mouse fibroblasts, CellTiter-Glo, primary screen (AID 1508586;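 active = mean z-score across replicates of 1.96 or higher in either the MELAS or the Rieske mutant cell line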;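 note: z relative to plate mean and SD of compound and empty wells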). The note with it: low glucose.
Assay [13] can be described thus: galactose survival enhancers in mitochondrial complex I cybrids – cell-based, galactose medium, ATP luminescence, primary screen (AID 1645843;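 active = z-score of at least 1.8 in each of two replicates, scored against plate mean and spread of sample wells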;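 note: positive z means more ATP and so rescue of galactose-driven cybrid death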). The note with it: complex I mutant cybrid cells, 72 h, stronger effect = higher value.
Where [14] appears, read: stronger effect = lower value, cell number ratio, induced over uninduced.
[15] abbreviates: measured here: relative caspase fold change +Dox/-Dox.
[16] abbreviates: measured here: total cells with miR-34 induction, stronger effect = lower value.
Where [17] appears, read: measured here: total cells without miR-34 induction.
The mark [18] stands for this setting: MELAS cybrid survival, CellTiter-Glo 48 h, stronger effect = higher value.
[19] abbreviates: Rieske KO mouse fibroblast survival, CellTiter-Glo 72 h.

For `CC(=O)Oc1cc(C(F)(F)F)ccc1C(=O)O`, the parasite load remaining in assay [1] was 140% (inactive) and 78.8% (inactive). Further, the viability in [1] was 117% and 74.8%. For the same compound, the nuclear beta-catenin stimulation is -0.6% (inactive) in assay [2] (at 10 µM) and -0.8% in assay [2] (stimulation, at 2 µM). Also, the insulin secretion stimulation in assay [3] is 2.8% (inactive). Also, the viability decrease in [4] is -12.2% (inactive). Besides, the tube area decrease in assay [5] was -1.7% (inactive). The GLP1 secretion stimulation in [6] was -6.4% (inactive). Also, in assay [7], the inhibition of viability was 16.4% (inactive). Moreover, the viability decrease (inhibition) in [8] was 8.4% (inactive); in assay [9], 5.4% (inactive). Further, the fold change in [10] (setting [14]) is 0.83 (inactive) and 0.986 (inactive); in [10] (setting [15]) it was 1.45 and 0.716. Further, the cell count in assay [10] (setting [16]) was 8780 and 8310; in [10] (setting [17]) it was 10600 and 8430. Moreover, the outcome in [11] was inactive. Moreover, the z-score in [12] (setting [18]) was -0.0694 (inactive) and 0.0403 (inactive); in assay [12] (setting [19]), -0.153 and -0.0623.

Consider `Nc1c(CC(=O)O)cccc1C(=O)c1ccc(Br)cc1`, for which the nuclear beta-catenin stimulation is -0.1% (inactive) in [2] (at 10 µM) and 0.4% in [2] (stimulation, at 2 µM). Further, the insulin secretion stimulation in assay [3] is 1.4% (inactive). Also, the viability decrease in assay [4] was 52.4% (active). Also, the tube area decrease in assay [5] is -4.7% (inactive). The GLP1 secretion stimulation in assay [6] was 0.3% (inactive). Moreover, in assay [7], the inhibition of viability is -13.5% (inactive). Also, the viability decrease (inhibition) is 37.9% (inactive) in assay [8] and 82.5% (active) in assay [9]. Further, the values for the fold change in assay [10] (setting [14]) and in [10] (setting [15]) were 0.937 (inactive) and 1.05, respectively. Moreover, the cell count in [10] (setting [16]) was 8540; in assay [10] (setting [17]) it was 9120. Further, the results for the z-score in [12] (setting [18]) and in assay [12] (setting [19]) were -0.257 (inactive) and -0.191, respectively.

On to `OCCN1CCN(CC/C=C2/c3ccccc3Sc3ccc(C(F)(F)F)cc32)CC1`, for which the parasite load remaining in [1] is 69.9% (inactive). In [1], the viability turned out to be 81%. Also, the nuclear beta-catenin stimulation in [2] (at 10 µM) is -1.3% (inactive); in assay [2] (stimulation, at 2 µM), 14.5%. The insulin secretion stimulation in assay [3] was 10.7% (inactive). In [4], the viability decrease is 120% (active). Also, the tube area decrease in [5] was 88.3% (active). Further, the GLP1 secretion stimulation in [6] was 69.1% (active). Further, the inhibition of viability in [7] was 126% (active). Moreover, the viability decrease (inhibition) in assay [8] was 167% (active); in assay [9], 102% (active). The fold change in assay [10] (setting [14]) was 1.1 (inactive); in assay [10] (setting [15]), 1.38. For the same compound, the cell count in assay [10] (setting [16]) is 6940; in [10] (setting [17]) it was 6310. Moreover, the compound was called inactive in [11]. The z-score in assay [13] was -1.04 (inactive).

For the compound `CCNC(=O)N1CCN(CCCC(c2ccc(F)cc2)c2ccc(F)cc2)CC1`, the nuclear beta-catenin stimulation in assay [2] (at 10 µM) is 0.3% (inactive); in [2] (stimulation, at 2 µM), -1.1%. In addition, in assay [3], the insulin secretion stimulation was 1.1% (inactive). Further, in assay [4], the viability decrease is 50.7% (active). Moreover, the tube area decrease in assay [5] is 17.1% (inactive). Also, the GLP1 secretion stimulation in [6] was 7.1% (inactive). In addition, the inhibition of viability in assay [7] was 85.2% (active). In addition, the values for the viability decrease (inhibition) in [8] and in assay [9] were 119% (active) and 57.7% (active), respectively. For the same compound, the fold change in [10] (setting [14]) was 0.987 (inactive); in [10] (setting [15]), 1.62. Also, the cell count is 6860 in assay [10] (setting [16]) and 6940 in assay [10] (setting [17]). Further, in assay [11], the outcome was inactive. Further, the z-score in assay [13] is -1.42 (inactive).

As for `CC1=C(C(=O)OC(C)C)C(c2cccc([N+](=O)[O-])c2)C(C(=O)OC2CN(C(c3ccccc3)c3ccccc3)C2)=C(N)N1` (stereo not given), the nuclear beta-catenin stimulation was -2% (inactive) in [2] (at 10 µM) and 2.2% in [2] (stimulation, at 2 µM). Also, the insulin secretion stimulation in assay [3] is 5.2% (inactive). In addition, the viability decrease in assay [4] was 111% (active). Further, in assay [5], the tube area decrease is 109% (active). In addition, the GLP1 secretion stimulation in assay [6] is 40.3% (active). The inhibition of viability in assay [7] is 113% (active). Moreover, the viability decrease (inhibition) in assay [8] was 133% (active); in assay [9], 102% (active). The fold change in assay [10] (setting [14]) is 0.933 (inactive); in assay [10] (setting [15]), 0.636. Besides, the cell count in assay [10] (setting [16]) was found to be 7560; in [10] (setting [17]), 8100. The z-score in assay [12] (setting [18]) was -0.296 (inactive); in assay [12] (setting [19]) it was -0.252.
